# Measured values reported in the supplement of paper PMC7380943.
# Assays:
# [1] = system: CLZ3 (HCA2 human fibroblast dual HR-NHEJ reporter); assay: NHEJ repair efficiency (GFP+ cells) relative to control (log10 fold); higher = more non-homologous end joining; conditions: 5 µM; doxycycline 0.5 ug/mL
# [2] = system: CLZ3 (HCA2 human fibroblast dual HR-NHEJ reporter); assay: HR repair efficiency (tdTomato+ cells) relative to control (log10 fold); higher = more homologous recombination; conditions: 5 µM; doxycycline 0.5 ug/mL
# 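Wherever HR repair efficiency (tdTomato+ cells) relative to control is given: compound given one day before doxycycline, which switches on I-SceI endonuclease expression to create double-strand breaks within the integrated reporter.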
# 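Wherever NHEJ repair efficiency (GFP+ cells) relative to control is given: compound given one day ahead of doxycycline, which switches on I-SceI endonuclease to cut the chromosomally integrated reporter and create DSBs.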
SMILES,NHEJ repair efficiency (log10) [1],HR repair efficiency (log10) [2]
c1cc2c(cc1O[C@H]1OC[C@H]3[C@@H]1CO[C@@H]3c1ccc3c(c1)OCO3)OCO2 [Sesamolin],0.101,0.22
CC(C)=CCC[C@](C)(O[C@@H]1O[C@H](CO[C@@H]2OC[C@H](O)[C@H](O)[C@H]2O)[C@@H](O)[C@H](O)[C@H]1O)[C@H]1CC[C@]2(C)[C@@H]1[C@H](O)C[C@@H]1[C@@]3(C)CC[C@H](O[C@@H]4O[C@H](CO)[C@@H](O)[C@H](O)[C@H]4O[C@@H]4O[C@H](CO)[C@@H](O)[C@H](O)[C@H]4O)C(C)(C)[C@@H]3CC[C@]12C [Ginsenoside Rb2],0.0156,0.096
O=C1c2c(O)cc(O)cc2OC(c2ccc(O)c(O)c2)C1O (stereo not given) [Taxifolin],-0.132,-0.0702
C[C@H](CCC(=O)NCCS(=O)(=O)O)[C@H]1CC[C@H]2[C@@H]3C[C@H](O)[C@@H]4C[C@H](O)CC[C@]4(C)[C@H]3CC[C@]12C [Taurohyodeoxycholic Acid],0.0397,0.133
O=c1c(-c2ccc(O)cc2)coc2cc(O[C@@H]3O[C@H](CO)[C@@H](O)[C@H](O)[C@H]3O)ccc12 [Daidzin],-0.234,0.03
COc1ccc([C@@H]2CC(=O)c3c(O)cc(O[C@@H]4O[C@H](CO)[C@@H](O)[C@H](O)[C@H]4O[C@@H]4O[C@@H](C)[C@H](O)[C@@H](O)[C@H]4O)cc3O2)cc1O [Neohesperidin],-0.0783,-0.11
C[C@@H]1O[C@@H](OC[C@H]2O[C@@H](OCCc3ccc(O)c(O)c3)[C@H](O)[C@@H](O)[C@@H]2OC(=O)/C=C/c2ccc(O)c(O)c2)[C@H](O)[C@H](O)[C@H]1O [Forsythoside A],0.0797,0.189
O=c1c(O)c(-c2ccc(O)c(O)c2)oc2cc(O)ccc12 [Fisetin],-0.223,-0.0214
COc1ccc([C@@H]2CC(=O)c3c(O)cc(O[C@@H]4O[C@H](CO[C@@H]5O[C@@H](C)[C@H](O)[C@@H](O)[C@H]5O)[C@@H](O)[C@H](O)[C@H]4O)cc3O2)cc1O [Hesperidin],0.196,0.258
O=c1cc(-c2ccc(O)cc2)oc2c([C@@H]3O[C@H](CO)[C@@H](O)[C@H](O)[C@H]3O)c(O)cc(O)c12 [Vitexin],0.172,0.126
COC(=O)C1=CO[C@@H](O[C@@H]2O[C@H](CO)[C@@H](O)[C@H](O)[C@H]2O)[C@@H]2[C@@]3(C)O[C@H]3[C@@H](O)[C@]12O [Sesamoside],-0.0395,-0.1
CC(C)=CCC[C@](C)(O[C@@H]1O[C@H](CO)[C@@H](O)[C@H](O)[C@H]1O)[C@H]1CC[C@]2(C)[C@@H]1[C@H](O)C[C@@H]1[C@@]3(C)CC[C@H](O)C(C)(C)[C@@H]3[C@@H](O[C@@H]3O[C@H](CO)[C@@H](O)[C@H](O)[C@H]3O[C@@H]3O[C@@H](C)[C@H](O)[C@@H](O)[C@H]3O)C[C@]12C [Ginsenoside Re],-0.152,-0.0179
Cn1c(=O)c2c(ncn2CC2OCCO2)n(C)c1=O [Doxofylline],0.101,0.0399
O=c1oc2c(O)c(O)cc3c(=O)oc4c(O)c(O)cc1c4c23 [Ellagic acid],0.0142,-0.0224
CC1CCC(C(C)C)C(O)C1 (stereo not given) [Menthol],0.0621,-0.0345
OCCc1ccc(O)cc1 [Tyrosol],0.117,0.306
COc1c2ccoc2cc2oc(=O)ccc12 [Bergapten],-0.153,0.125
C[C@@H]1O[C@@H](OC[C@H]2O[C@@H](OCCc3ccc(O)c(O)c3)[C@H](O)[C@@H](O)[C@@H]2O)[C@H](O)[C@H](O)[C@H]1O [Forsythoside E],-0.0418,0.0386
C/C=C/c1cc(OC)c2c(c1)[C@H](C)[C@@H](c1ccc3c(c1)OCO3)O2 [Licarin B],0.0776,0.192
COc1cc2c(cc1OC)[C@@H](Cc1ccc(Oc3cc(C[C@@H]4c5cc(OC)c(OC)cc5CCN4C)ccc3O)cc1)N(C)CC2 [Dauricine],-0.0332,-0.294
